Results filed as inconclusive are left out. Calls of active or inactive are those of the source. Unless noted, calls follow the shape of the full dose curve.
Experiments:
[1] = molecular target: Peroxisome proliferator-activated receptor delta (Homo sapiens) (UniProt Q03181); experiment: qHTS assay to identify small molecule agonists of the peroxisome proliferator-activated receptor delta (PPARd) signaling pathway (AID 743212)
In short: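 Beta-lactamase reporter readout: a ratiometric FRET signal from the LiveBLAzer substrate after 2 h at room temperature. Compound exposure at 37 °C in PPARδ-bla HEK293H cells driven by an upstream activator sequence.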

[2] = qHTS assay to identify small molecule antagonists of the peroxisome proliferator-activated receptor delta (PPARd) signaling pathway - cell viability counter screen (AID 743213; active = well fitted curve in the direction sought with a large enough effect in the repeat runs; an effect the other way counts as inactive or inconclusive; also: nearly all actives have a fitted effect of over 50% in size)
In short: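 PPARd-bla HEK293H cells (3000/well) got compound plus 300 nM L165041 agonist for 17 h at 37 C. Viability in the same wells came from CellTiter-Glo luminescence after 30 min at room temperature.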

[3] = molecular target: Peroxisome proliferator-activated receptor delta (Homo sapiens) (UniProt Q03181); experiment: qHTS assay to identify small molecule antagonists of the peroxisome proliferator-activated receptor delta (PPARd) signaling pathway (AID 743215; active = well fitted inhibition curve with a large enough effect in the signal ratio in the repeat runs, not every such curve was filed as active; the % refers to the signal ratio;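 also: cells stimulated with agonist L165041 at 300 nM final during compound exposure; series mostly up to about 62 µM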)
In short: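 HEK293H GeneBLAzer PPARd UAS-bla reporter cells; cpd + L165041 300 nM final, 17 h 37 C; LiveBLAzer B/G FRET substrate 2 h RT; fluorescence intensity read-out. Antagonist mode.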

[4] = molecular target: Bile acid receptor (Homo sapiens) (UniProt Q96RI1); experiment: qHTS assay to identify small molecule antagonists of the farnesoid-X-receptor (FXR) signaling pathway (AID 743217; active = well fitted inhibition curve with a large enough effect in the signal ratio in the repeat runs, not every such curve was filed as active; the % refers to the signal ratio)
Bile acid receptor (Homo sapiens), sequence (Q96RI1 whole entry, looked up): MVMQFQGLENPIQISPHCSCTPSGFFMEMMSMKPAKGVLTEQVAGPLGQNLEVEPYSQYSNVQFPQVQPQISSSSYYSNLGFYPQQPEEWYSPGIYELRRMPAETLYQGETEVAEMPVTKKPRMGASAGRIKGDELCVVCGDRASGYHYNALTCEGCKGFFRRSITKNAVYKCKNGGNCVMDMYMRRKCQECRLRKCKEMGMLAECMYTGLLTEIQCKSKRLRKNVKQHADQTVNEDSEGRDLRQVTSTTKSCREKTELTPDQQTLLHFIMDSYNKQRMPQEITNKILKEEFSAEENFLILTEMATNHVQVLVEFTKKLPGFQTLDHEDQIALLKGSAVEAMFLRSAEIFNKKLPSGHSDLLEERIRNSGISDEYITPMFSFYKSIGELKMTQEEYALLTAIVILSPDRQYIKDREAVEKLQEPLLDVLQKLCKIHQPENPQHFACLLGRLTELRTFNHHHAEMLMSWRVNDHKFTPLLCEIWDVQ
In short: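 Read-out: beta-lactamase FRET fluorescence (LiveBLAzer B/G substrate, 2 h, room temperature) in GeneBLAzer FXR-UAS-bla HEK 293T cells. Compounds were co-dosed with 50 uM chenodeoxycholic acid (final) and incubated 16 h at 37 °C.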

[5] = qHTS assay to identify small molecule antagonists of the farnesoid-X-receptor (FXR) signaling pathway - cell viability counter screen (AID 743221; active = well fitted cell-killing curve with a large enough effect in the repeat runs, not every such curve was filed as active; also: nearly all actives have a fitted effect of over 50% in size)
In short: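 After a 5 h settling period, FXR-bla HEK 293T cells receive compound and chenodeoxycholic acid (50 uM final) and incubate 16 h at 37 C; CellTiter-Glo luminescence, read after 30 min at room temperature, reports cell viability.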

[6] = molecular target: Vitamin D3 receptor (Homo sapiens) (UniProt P11473); experiment: qHTS assay to identify small molecule agonists of the vitamin D receptor (VDR) signaling pathway (AID 743222)
Vitamin D3 receptor (Homo sapiens), sequence (P11473 whole entry, looked up): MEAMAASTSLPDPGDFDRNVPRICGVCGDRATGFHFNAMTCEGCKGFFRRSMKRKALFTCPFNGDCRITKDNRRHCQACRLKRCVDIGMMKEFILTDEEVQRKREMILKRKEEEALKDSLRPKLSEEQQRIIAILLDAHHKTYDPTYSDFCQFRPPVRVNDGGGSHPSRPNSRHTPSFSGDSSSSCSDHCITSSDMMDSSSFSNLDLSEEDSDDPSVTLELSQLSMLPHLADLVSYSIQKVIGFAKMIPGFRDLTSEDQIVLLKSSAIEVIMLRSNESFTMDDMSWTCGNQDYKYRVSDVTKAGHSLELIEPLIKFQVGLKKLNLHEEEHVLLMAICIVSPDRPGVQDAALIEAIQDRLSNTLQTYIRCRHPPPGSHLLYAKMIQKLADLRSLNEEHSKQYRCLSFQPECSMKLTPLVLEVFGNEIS
In short: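 Beta-lactamase reporter readout (LiveBLAzer B/G FRET, 2 h RT) in VDR-bla cells after 16 h compound treatment at 37C, 5% CO2; cells pre-incubated 4 h before pin transfer of DMSO solutions.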

[7] = molecular target: Vitamin D3 receptor (Homo sapiens) (UniProt P11473); experiment: qHTS assay to identify small molecule antagonists of the vitamin D receptor (VDR) signaling pathway (AID 743223; active = well fitted inhibition curve with a large enough effect in the signal ratio in the repeat runs, not every such curve was filed as active; the % refers to the signal ratio)
In short: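 Reporter line VDR-bla; stimulus 1alpha,25-(OH)2 vitamin D3, 3 nM final; compound co-addition, 16 h 37C/5% CO2; LiveBLAzer B/G substrate 2 h RT; fluorescence intensity.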

[8] = qHTS assay to identify small molecule agonists of the vitamin D receptor (VDR) signaling pathway - cell viability counter screen (AID 743224; active = well fitted curve in the direction sought with a large enough effect in the repeat runs; an effect the other way counts as inactive or inconclusive; also: series mostly up to about 63 µM; nearly all actives have a fitted effect of over 50% in size)
In short: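 Cytotoxicity counter screen: VDR-bla cells, 16 h compound exposure at 37C, 5% CO2; CellTiter-Glo luminescence, 30 min RT, same wells as bla read.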

[9] = qHTS assay to identify small molecule agonists of the NFkB signaling pathway - cell viability counter screen (AID 1159515); also: series mostly up to about 61 µM; nearly all actives have a fitted effect of over 55% in size
In short: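 ME-180 NFkB-bla cells, 2,000/well; overnight attach; compound 5 hr, 37 C/5% CO2; LiveBLAzer substrate 1.5 hr RT; then CellTiter-Glo in same wells, 30 min RT, luminescence read.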

[10] = qHTS assay to identify small molecule agonists of the endoplasmic reticulum stress response signaling pathway (AID 1159516; active = well fitted activation curve with a large enough effect in the signal ratio in the repeat runs, not every such curve was filed as active; the % refers to the signal ratio)
In short: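 HeLa ESRE-bla reporter line; cpd 5 h, 37 C/5% CO2; LiveBLAzer B/G FRET substrate 2 h RT; ex 405, em 460/530 nm.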

[11] = qHTS assay to identify small molecule agonists of the endoplasmic reticulum stress response signaling pathway - cell viability counter screen (AID 1159517);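 also: HeLa cells carrying an ER stress response element beta-lactamase reporter; series mostly up to about 61 µM; nearly all actives have a fitted effect of over 50% in size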
In short: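 ESRE-bla HeLa cells (1,500/well) were plated overnight at 37 C and exposed to compounds for 5 hr. After the 2 hr beta-lactamase substrate read, CellTiter-Glo went into the same wells, and luminescence was read after 30 min at room temperature.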

[12] = qHTS assay to identify small molecule antagonists of the retinoid-related orphan receptor gamma (ROR-gamma) signaling pathway - cell viability counter screen (AID 1159520; active = well fitted curve in the direction sought with a large enough effect in the repeat runs; an effect the other way counts as inactive or inconclusive; also: nearly all actives have a fitted effect of over 50% in size)
In short: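 Cytotoxicity was read from cellular ATP (CellTiter-Glo luminescence) after 16 hr at 37 C with 1 uM doxycycline induction. The inducer was added 2 hr after compound transfer to Tet-on ROR gamma CHO cells.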

[13] = molecular target: Nuclear receptor ROR-gamma (Homo sapiens) (UniProt P51449); experiment: qHTS assay to identify small molecule antagonists of the retinoid-related orphan receptor gamma (ROR-gamma) signaling pathway (AID 1159521; active = well fitted curve in the direction sought with a large enough effect in the repeat runs; an effect the other way counts as inactive or inconclusive)
In short: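 Decreased RORE-driven luciferase luminescence indicates antagonism. Tet-on RORγ CHO cells received compound, then 1 uM final doxycycline 2 h later; signal read after 16 h incubation.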

[14] = qHTS assay to identify small molecule agonists of the AP-1 signaling pathway - cell viability counter screen (AID 1159525); also: nearly all actives have a fitted effect of over 55% in size
In short: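 Intracellular ATP by Cell Titer Glo luminescence (30 min, RT) in the same ME-180 AP-1-bla wells after the 5 h compound exposure at 37 °C. Normalised to tetra n-octyl ammonium bromide and DMSO controls.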

[15] = qHTS assay to identify small molecule agonists of the AP-1 signaling pathway (AID 1159526)
[16] = molecular target: Retinoic acid receptor RXR-alpha (Homo sapiens) (UniProt P19793); experiment: qHTS assay to identify small molecule agonists of the RXR signaling pathway (AID 1159527); also: nearly all actives have a fitted effect of over 35% in size
Retinoic acid receptor RXR-alpha (Homo sapiens), sequence (P19793 whole entry, looked up): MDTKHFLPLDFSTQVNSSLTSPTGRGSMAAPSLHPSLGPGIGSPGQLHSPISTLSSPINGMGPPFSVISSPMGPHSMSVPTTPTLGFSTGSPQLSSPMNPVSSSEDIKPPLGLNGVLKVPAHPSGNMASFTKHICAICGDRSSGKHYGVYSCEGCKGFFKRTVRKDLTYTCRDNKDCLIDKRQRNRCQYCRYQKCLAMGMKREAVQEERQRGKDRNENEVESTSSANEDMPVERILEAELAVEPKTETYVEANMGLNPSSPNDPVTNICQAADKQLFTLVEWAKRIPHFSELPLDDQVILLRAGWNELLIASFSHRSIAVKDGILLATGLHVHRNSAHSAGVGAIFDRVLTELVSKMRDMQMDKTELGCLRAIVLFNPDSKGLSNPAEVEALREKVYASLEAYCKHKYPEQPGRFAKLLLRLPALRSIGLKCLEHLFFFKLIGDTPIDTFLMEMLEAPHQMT
In short: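 16 hr incubation of compound-treated RXR-alpha-UAS-bla HEK 293T cells (2% charcoal-stripped FBS, 37 C) preceded a 2 hr room-temperature LiveBLAzer FRET substrate step and blue/green fluorescence measurement.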

[17] = qHTS assay to identify small molecule agonists of the RXR signaling pathway - cell viability counter screen (AID 1159529; active = well fitted curve in the direction sought with a large enough effect in the repeat runs; an effect the other way counts as inactive or inconclusive)
In short: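 In this parallel viability measure, GeneBLAzer RXR-alpha HEK 293T cells (2% charcoal-stripped FBS) were given a 5 hr preincubation, treated with compounds 16 hr at 37 C, and read by CellTiter-Glo luminescence.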

[18] = qHTS assay to identify small molecule agonists of the farnesoid-X-receptor (FXR) signaling pathway - cell viability counter screen (AID 743218; active = well fitted curve in the direction sought with a large enough effect in the repeat runs; an effect the other way counts as inactive or inconclusive; also: nearly all actives have a fitted effect of over 45% in size)
In short: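 Luminescence from CellTiter-Glo, read after 30 min at RT, reports viability of GeneBLAzer FXR-UAS-bla HEK 293T cells treated 16 h with compounds in the wells used for the beta-lactamase reporter.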

[19] = molecular target: Bile acid receptor (Homo sapiens) (UniProt Q96RI1); experiment: qHTS assay to identify small molecule agonists of the farnesoid-X-receptor (FXR) signaling pathway (AID 743220; active = well fitted activation curve with a large enough effect in the signal ratio in the repeat runs, not every such curve was filed as active; the % refers to the signal ratio)
In short: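 FXR-UAS-bla HEK 293T cells carrying a UAS-driven beta-lactamase reporter were plated for 5 h at 37C/5% CO2, then exposed to DMSO-dissolved Tox21 10K compounds for 16 h at 37C. A LiveBLAzer B/G FRET substrate was loaded for 2 h at room temperature before fluorescence reading.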

[20] = qHTS assay to identify small molecule antagonists of the vitamin D receptor (VDR) signaling pathway - cell viability counter screen (AID 743225; active = well fitted curve in the direction sought with a large enough effect in the repeat runs; an effect the other way counts as inactive or inconclusive; also: nearly all actives have a fitted effect of over 50% in size)
In short: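 Parallel cytotoxicity test: VDR-UAS-bla HEK 293T, 3 nM (final) 1-alpha,25-dihydroxyvitamin D3 with test compound, 16 h, 37C. Endpoint is CellTiter-Glo luminescence in the same wells.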

Measured: Potency

Peroxisome proliferator-activated receptor delta (Homo sapiens), sequence (Q03181 whole entry, looked up): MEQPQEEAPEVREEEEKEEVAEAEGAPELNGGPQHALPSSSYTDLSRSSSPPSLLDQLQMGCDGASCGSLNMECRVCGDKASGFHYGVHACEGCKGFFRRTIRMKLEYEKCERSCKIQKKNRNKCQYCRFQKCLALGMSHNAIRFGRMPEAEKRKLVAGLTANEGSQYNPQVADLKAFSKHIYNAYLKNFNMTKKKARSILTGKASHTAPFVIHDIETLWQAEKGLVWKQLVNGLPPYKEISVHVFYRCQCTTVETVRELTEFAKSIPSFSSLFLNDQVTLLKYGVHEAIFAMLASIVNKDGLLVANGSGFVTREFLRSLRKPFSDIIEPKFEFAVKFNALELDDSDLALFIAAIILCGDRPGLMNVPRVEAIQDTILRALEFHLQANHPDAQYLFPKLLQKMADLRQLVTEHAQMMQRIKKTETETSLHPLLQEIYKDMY

NS(=O)(=O)c1cc2c(cc1C(F)(F)F)NCNS2(=O)=O
not listed: [18] | [19] | [20]
inactive: all other assays above

CCCCC(O)/C=C(C)/C=C/C=C/C(=O)N1CCCC1=O (centres undefined)
not listed: [20]
inactive: all other assays above

CC1(C)S[C@@H]2[C@H](NC(=O)Cc3ccccc3)C(=O)N2[C@H]1C(=O)O (tested in a mixture with another compound)
not listed: [4] | [6] | [7] | [8] | [19]
inactive: all other assays above

COC(=O)c1cc(Cl)c(NC(C)=O)cc1OC
inactive: all assays above

CCN1CCN(C(=O)N[C@@H](C(=O)N[C@@H]2C(=O)N3[C@@H]2SC(C)(C)[C@H]3C(=O)O)c2ccccc2)C(=O)C1=O
not listed: [8] | [19]
inactive: all other assays above

CC/C=C\CCCCCCCCCCOC(C)=O
not listed: [4] | [8] | [19] | [20]
inactive: all other assays above

C/C=C(\C)C=O
inactive: all assays above

O=C(CCBr)N1CCN(C(=O)CCBr)CC1
inactive: all assays above

CC/C=C/CCCCCCCCCCOC(C)=O
not listed: [4] | [5] | [19]
inactive: all other assays above

CC(C)(C)C(=O)CC(=O)C(C)(C)C
not listed: [1] | [3] | [20]
inactive: all other assays above

N[C@H]1C(O)O[C@H](CO)[C@@H](O)[C@@H]1O (some centres undefined)
not listed: [4] | [5] | [8] | [18] | [19] | [20]
inactive: all other assays above

CC(O)CCCCn1c(=O)c2c(ncn2C)n(C)c1=O (centres undefined)
not listed: [4] | [5] | [8] | [19]
inactive: all other assays above

CC(=O)Oc1ccc(C(C)=O)cc1
not listed: [2] | [5] | [7] | [18]
inactive: all other assays above

CCO/C=C1\N=C(c2ccccc2)OC1=O
not listed: [4] | [5] | [6] | [7] | [19]
inactive: all other assays above

CCCCC(CC)CCC(CC(C)C)OS(=O)(=O)O (centres undefined)
not listed: [1] | [3]
inactive: all other assays above

CCOC(=O)CN1CCCC1=O
not listed: [1] | [4] | [5] | [19]
inactive: all other assays above

O=c1[nH]c(=O)c2cn[nH]c2[nH]1
not listed: [4] | [5] | [19]
inactive: all other assays above

CCN1CCN(C(=O)N[C@@H](C(=O)N[C@@H]2C(=O)N3C(C(=O)O)=C(CSc4nnnn4C)CS[C@H]23)c2ccc(O)cc2)C(=O)C1=O
not listed: [2] | [4] | [6] | [7] | [8] | [19] | [20]
inactive: all other assays above

COCCCOc1cc(C[C@@H](C[C@H](N)[C@@H](O)C[C@H](C(=O)NCC(C)(C)C(N)=O)C(C)C)C(C)C)ccc1OC
not listed: [1] | [3] | [4] | [6] | [7] | [8] | [19] | [20]
inactive: all other assays above

CCCCCCCCCCCCCCBr
not listed: [1] | [3] | [20]
inactive: all other assays above

C=CC(=O)OCC[N+](C)(C)C
not listed: [2]
inactive: all other assays above

N#CC1(N)CCCCC1
not listed: [1] | [3] | [4] | [19]
inactive: all other assays above

CC[N+](C)(CC)CC
not listed: [1] | [3] | [5] | [6] | [7]
inactive: all other assays above

COCc1nnc(-c2ccc[n+]([O-])c2)n1-c1c(Cl)c(Cl)cc2[nH]c(=O)c(=O)[nH]c12
not listed: [1] | [3]
inactive: all other assays above

CCOC(=O)CC
not listed: [2] | [6] | [7] | [18] | [20]
inactive: all other assays above

O=C(O)Cc1ccccc1Oc1ccc(Cl)cc1Cl
not listed: [1] | [3] | [6] | [7] | [20]
inactive: all other assays above

O=C(OOC(=O)c1ccccc1)c1ccccc1
not listed: [4] | [6] | [7] | [8] | [19]
inactive: all other assays above

C=CC(=O)OCCOCCOCC
not listed: [1] | [3] | [4] | [6] | [7] | [19] | [20]
inactive: all other assays above

CN(C)CCc1c[nH]c2ccc(C[C@H]3COC(=O)N3)cc12
not listed: [1] | [3] | [6] | [7] | [8]
inactive: all other assays above

C[C@]12C=CC(=O)C=C1[C@@H](F)C[C@@H]1[C@@H]2[C@@H](O)C[C@@]2(C)[C@H]1CC[C@]2(O)C(=O)CO
not listed: [2] | [4] | [19]
inactive: all other assays above

C[n+]1ccccc1/C=N/O
not listed: [2] | [4] | [19]
inactive: all other assays above

CSC(=O)c1cccc2nnsc12
not listed: [2] | [4] | [5] | [8] | [18] | [19]
inactive: all other assays above

COC(=O)c1c(C)cc(O)c(C)c1O
not listed: [4] | [5] | [19]
inactive: all other assays above
